FMDV antiviral = antivirals against foot and mouth disease virus. FMDV antiviral cell-based qHTS. Potency, µM (doses to about 57.9 µM), hits mostly inhibitors. 1.2% of 410,000 active. AID 1159524; calls by dose curve; tested in HEK293T cells; note: read-out not given here; nearly all actives have a fitted effect of over 45% in size
LASV entry inh = Lassa virus entry inhibition; Lassa virus pseudotype entry inhibition, cell reporter; Potency, µM (titrated, usually from 37.9 µM), usual class: inhibitors; 1.2% of 300,000 active; AID 540256; calls by dose curve; tested in HEK293 cells; note: nearly all actives have a fitted effect of over 50% in size
HCMV inh = human cytomegalovirus inhibition; 4.5% of 410,000 active; HFF cells, HCMV-luciferase reporter, 72 h; stronger effect = lower value; AID 1259415; activity change, negative = inhibition, % at 57.5 µM; in the data active = activity change below about -60%; inconclusive = no clear call, values can overlap the other calls; inactive = above about -39%
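Screen run at 2 compound doses on HFFs infected with reporter HCMV, MOI 1 PFU/cell. Luciferase activity from cell lysates at 72 h post infection gave inhibition relative to buffer-only and Salinomycin wells.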
MARV entry inh = inhibitors of Marburg virus binding or cell entry; Marburg virus pseudotyped entry inhibition, cell reporter; Potency, µM (highest dose often 37.8 µM), hits mostly inhibitors; 1.8% of 300,000 active; AID 540276; calls by dose curve; tested in HEK293 cells
Each line names hits and unclear results; the compound was inactive in the other large screens; ! = repeats disagree. A selection: hits, their analogues and other compounds. The true share with any hit is near 6.2%.

Cc1ccc(Cl)cc1N1CCN(C(=O)c2ccc(CS(=O)c3ccccc3)o2)CC1 (centres undefined)	LASV entry inh inconclusive (no result: MARV entry inh)
Cc1ccc(-c2c[n+](Cc3ccc(Cl)cc3)c3n2CCC3)cc1	LASV entry inh inconclusive, HCMV inh -79
OCC1(Cc2ccccc2)CCN(Cc2cnc(-c3ccc(Cl)cc3)nc2)CC1	LASV entry inh inconclusive, HCMV inh -66.7, MARV entry inh inconclusive
CC(=O)N1CCN(c2ccc(NC(=O)c3ccc(N4CCCC4)c([N+](=O)[O-])c3)cc2Cl)CC1	LASV entry inh inconclusive, HCMV inh -70.9, MARV entry inh inconclusive (no result: FMDV antiviral)
COCCn1c(C)cc(C(=O)COc2ccc(C)nc2[N+](=O)[O-])c1C	FMDV antiviral 3.5µM, HCMV inh -94 (no result: LASV entry inh, MARV entry inh)
COc1ccccc1OCC(=O)N/N=C/c1cccc2cccnc12	none
Oc1ccc(/C=C/c2ccnc3ccccc23)cc1	LASV entry inh inconclusive, HCMV inh -61, MARV entry inh inconclusive
C=CCN=c1scc(C)n1/N=C/c1ccc(O)c(O)c1	HCMV inh -96.8 (no result: LASV entry inh, MARV entry inh)
COc1cc(OC)c2c(-c3cccc(-c4ccc(C#N)cc4)c3)cc(=O)oc2c1	none (no result: LASV entry inh, MARV entry inh)
COc1ccc(S(=O)(=O)N2CCCC(C(=O)Nc3cccnc3)C2)cc1Cl (centres undefined)	FMDV antiviral 25µM, HCMV inh inconclusive, MARV entry inh inconclusive
CCCc1cc(=O)oc2cc(OCC(=O)NCCCn3ccnc3)c(Cl)cc12	HCMV inh -63 (no result: LASV entry inh, MARV entry inh)
O=C(Nc1nnc(-c2cccs2)o1)c1ccc(S(=O)(=O)N2CCOCC2)cc1	HCMV inh -84, MARV entry inh inconclusive
CCOC(=O)Cc1csc(NC(=O)CSc2ncnc3c2cnn3-c2ccc(OC)cc2)n1	FMDV antiviral 22.4µM, LASV entry inh 2µM, MARV entry inh inconclusive
COc1ccc2c(c1)CC/C2=N\OC(=O)c1cccc(C)c1	LASV entry inh inconclusive, MARV entry inh inconclusive
Cc1cccc(C#Cc2ccccc2)n1	LASV entry inh inconclusive, HCMV inh -65, MARV entry inh inconclusive
Cc1cc(C)n2nc(NCc3ccccc3Cl)nc2n1	none
CCOC(=O)N1CCN(c2ncnc3scc(-c4ccccc4)c23)CC1	MARV entry inh inconclusive
CCOC(=O)c1cnc(SCc2nc(N)nc(Nc3ccc(F)cc3)n2)nc1N	FMDV antiviral inconclusive, LASV entry inh inconclusive, HCMV inh -96, MARV entry inh inconclusive
C=C1C(=O)[C@]23C[C@H]1CCC2[C@]1(C)CCC[C@@](C)(C(=O)O)C1C[C@@H]3O (some centres undefined)	FMDV antiviral 25.1µM, HCMV inh -102.3 (no result: LASV entry inh, MARV entry inh)
C=CCN1CCC(=O)C(C(=O)OCC)=C1C(=O)OCC	none (no result: LASV entry inh, MARV entry inh)
CCC1CCCCN1S(=O)(=O)c1ccc(C(=O)Nc2nnc(-c3ccccc3Cl)o2)cc1 (centres undefined)	LASV entry inh inconclusive, MARV entry inh inconclusive (no result: HCMV inh)
Cc1cc(S(=O)(=O)NCc2ccccc2)ccc1OCC(=O)Nc1cccc([N+](=O)[O-])c1	LASV entry inh inconclusive, MARV entry inh 12µM
CC(C)CNC(=O)c1cccc(NC(=O)c2ccc(Cl)c([N+](=O)[O-])c2)c1	FMDV antiviral 28.2µM, LASV entry inh inconclusive, MARV entry inh inconclusive
Fc1ccc(CN(C2=NCCN2)c2c(Cl)cccc2Cl)cc1	LASV entry inh inconclusive, MARV entry inh 18µM (no result: FMDV antiviral, HCMV inh)
CCCOc1ccc(/C=C/c2[nH]c(=O)[nH]c(=O)c2[N+](=O)[O-])cc1OCC	FMDV antiviral inconclusive
COc1cc(C)ccc1OCc1cc(C(=O)N(Cc2c(C)nn(C)c2C)C2CC2)no1	HCMV inh inconclusive, MARV entry inh inconclusive
Cc1ccc(S(=O)(=O)/N=C2\C=C(Nc3ccc(O)cc3)C(=O)c3ccccc32)cc1	FMDV antiviral 10µM, LASV entry inh 2.8µM, MARV entry inh inconclusive (no result: HCMV inh)
N#Cc1c(C(F)(F)F)cc(=O)n2c1[nH]c1ccccc12	LASV entry inh inconclusive, HCMV inh -96, MARV entry inh inconclusive
COc1cccc(C(=O)Cn2c(=O)n(CCC(=O)NCC3CCCO3)c(=O)c3cc(OC)c(OC)cc32)c1 (centres undefined)	none (no result: LASV entry inh, MARV entry inh)
CCc1cc2c(=O)[nH]c(-c3ccccn3)nc2s1	FMDV antiviral inconclusive, LASV entry inh 5.6µM, HCMV inh -101, MARV entry inh 6.3µM
CCOC(=O)N1CCN(S(=O)(=O)c2ccc(C(=O)Nc3nnc(CC)o3)cc2)CC1	LASV entry inh inconclusive
Cc1cccc(/C=C2/Sc3ccc(C(=O)NCCN4CCCC4)cc3NC2=O)c1	HCMV inh inconclusive (no result: LASV entry inh, MARV entry inh)
COc1ccc(N2CCN(C(=O)CSCc3ccc(C)cc3)CC2)cc1	LASV entry inh inconclusive (no result: MARV entry inh)
CC(=O)OCc1c(-c2ccccc2)c2cc([N+](=O)[O-])ccc2n1C	HCMV inh -77
COc1ccc(-c2nc3cc(NC(=O)Cc4ccc(OC)c(OC)c4)ccc3o2)cc1	FMDV antiviral inconclusive, HCMV inh -76, MARV entry inh inconclusive
O=C(CCN1C(=O)C2CCCCC2C1=O)Nc1nc2c(F)cc(F)cc2s1 (centres undefined)	none (no result: LASV entry inh, MARV entry inh)
CNS(=O)(=O)c1cccc(C(=O)OCC(=O)Nc2sc3c(c2C#N)CCCCC3)c1	none
CCN(CC)S(=O)(=O)c1ccc(Cl)c(NC2=NCCCCC2)c1	none
COc1cccc(CNC(=O)CCNC(=O)c2ccc(Br)o2)c1	none (no result: LASV entry inh, MARV entry inh)
CC1(C)Cc2c(c(N3CCOCC3)nc3snc(Br)c23)CO1	none
CCOC(=O)c1cnc(SCc2nc(N)nc(Nc3ccccc3OC)n2)nc1N	none (no result: FMDV antiviral, LASV entry inh)
Cc1ccc(N2CC(NC(=O)c3ccc(S(=O)(=O)N4CCCCC4)cc3)CC2=O)cc1 (centres undefined)	none (no result: MARV entry inh)
CCOc1ccccc1NC(=O)/C(C#N)=C/c1c(C)nn(-c2ccc(F)cc2)c1Cl	none
Cc1cc(OCC(=O)NCCO)ccc1Cl	none
Cc1cccc(CS(=O)(=O)Cc2ccc(C(=O)NC(C)c3ccccc3)o2)c1 (centres undefined)	none (no result: MARV entry inh)
C/C(N)=C(/C#N)C(=O)CSc1nnc(SCc2ccc(Cl)cc2)s1	FMDV antiviral inconclusive, LASV entry inh inconclusive, HCMV inh -64, MARV entry inh inconclusive
OC1CCN(C(c2ccc3ncccc3c2)c2nnnn2C2CCCCC2)CC1 (centres undefined)	none (no result: FMDV antiviral)
COC(=O)CCn1nnc(-c2ccc(C(C)C)cc2)n1	FMDV antiviral inconclusive, LASV entry inh inconclusive, HCMV inh -62.4, MARV entry inh inconclusive
Cc1c(N=C2C=CC(=O)c3ccccc32)c(=O)n(-c2ccccc2)n1C	FMDV antiviral 35µM, MARV entry inh inconclusive
Cc1ccc(-c2ccc(CCC(=O)O)n2C(C)C)cc1	none (no result: LASV entry inh)
O=C(c1ccco1)N1N=C(c2ccc3nccnc3c2)CC1c1ccccc1 (centres undefined)	none (no result: LASV entry inh, MARV entry inh)
CC(=O)NC(c1ccc(C)cc1)c1cc(Cl)c2cccnc2c1O (centres undefined)	LASV entry inh inconclusive, HCMV inh -101.6, MARV entry inh 2.82µM
CCN(C(=O)CN1C(=O)NC2(CCCc3ccccc32)C1=O)c1ccc(F)cc1 (centres undefined)	none (no result: LASV entry inh, MARV entry inh)
O=c1c2ccc(Cl)cc2nc(-c2ccc([N+](=O)[O-])cc2)n1O	LASV entry inh inconclusive, HCMV inh -97.9, MARV entry inh inconclusive
O=C(Nc1ccccn1)c1csc2c1CCCC2	LASV entry inh inconclusive, MARV entry inh inconclusive
Cc1ccnc(NS(=O)(=O)c2ccc(NC(=O)Cc3ccc(F)cc3)cc2)n1	none (no result: LASV entry inh, MARV entry inh)
COc1ccc(C(=O)NCC(c2ccc(N(C)C)cc2)N2CCOCC2)cc1 (centres undefined)	HCMV inh -77 (no result: MARV entry inh)
